Reference: PubChem BioAssay (NCI)
The panel holds about 83,000 compounds, 20% with a hit somewhere; the sample as a whole holds those more often.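 How to read the values: 0–100, growth inhibition (40 = 60% inhibited); 0, no net growth; -100 to 0, cell death (-40 = 40% of starting cells died; -100 = all dead).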 Calls of active or inactive are those of the source. Rule for the calls: active = growth percent below 10; inactive = the rest.

Key:
Assay in all cases: NCI-60 one-dose screen, 48 h (100 = growth as untreated, 0 = no growth, -100 = all killed)
Details in all cases: 10 µM unless noted
[1] = system: SR leukemia
[2] = system: RPMI-8226 leukemia
[3] = system: OVCAR-8 ovarian
[4] = system: OVCAR-5 ovarian
[5] = system: OVCAR-4 ovarian
[6] = system: SK-OV-3 ovarian
[7] = system: IGROV1 ovarian
[8] = system: OVCAR-3 ovarian
[9] = system: HS 578T breast
[10] = system: NCI/ADR-RES ovarian

Measured: growth

CCCCCCCCCCCCCCCCNC(=O)Nc1ccc(C)c(NC(=O)NCCCCCCCCCCCCCCCC)c1
inactive: [1] 104% | [2] 99.2% | [3] 105% | [4] 109% | [5] 108% | [6] 105% | [7] 107% | [8] 109% | [9] 95.1% | [10] 112%

NCCCOc1cc(Cl)ccc1NC(=O)c1cc2ccccc2cc1OCCCN
active: [1] -38.9% | [2] -43.9% | [3] -73.3% | [4] -72.3% | [5] -70.6% | [6] -42.4% | [7] -43.5% | [8] -86.9% | [9] -56.4%
inactive: [10] 57.2%

COC(=O)[C@H](Cc1cn(C)cn1)NC(=O)[C@H](Cc1c[nH]c2ccccc12)NC(=O)Nc1cc(C(F)(F)F)cc(C(F)(F)F)c1
active: [1] -42.8% [100 µM] | [2] -38.4% [100 µM] | [3] -78.5% [100 µM] | [4] -73.6% [100 µM] | [5] -50.7% [100 µM] | [6] -89.9% [100 µM] | [7] -46.2% [100 µM] | [8] -95.7% [100 µM]
inactive: [9] 10.4% [100 µM] | [10] 69.7% [100 µM]

C#CCCCCCCC[C@@H]1OC(=O)[C@H]([C@@H](C)CC)NC(=O)[C@H]([C@@H](C)CC)NC(=O)CC(=O)[C@@H]1C
inactive: [1] 82.2% | [2] 89.4% | [3] 101% | [4] 90.6% | [5] 97.6% | [6] 103% | [7] 89.5% | [8] 101% | [9] 90.1% | [10] 94.9%

COc1cc(OC)cc(-c2ccc(-c3ccc(C(=N)N)cc3)s2)c1
active: [1] -4.93% | [2] -58.2% | [3] -27.8% | [4] -82% | [5] -67.5% | [6] -81.9% | [7] -71.1% | [8] -86.2% | [9] -51.8% | [10] -51.4%

CC(C)CCCCCOC(=O)c1ccccc1SSc1ccccc1C(=O)OCCCCCC(C)C
inactive: [1] 86.9% | [2] 88.8% | [3] 104% | [4] 106% | [5] 109% | [6] 108% | [7] 116% | [8] 111% | [9] 104% | [10] 107%

CCN(CC)CCCNc1c2ccc(Cl)cc2nc2ccc(OC)cc12
inactive: [9] 34.1%
active: [1] -30.3% | [2] -21.5% | [3] 4.01% | [4] 3.61% | [5] -35.2% | [6] 3.94% | [7] 6.62% | [8] -11.5% | [10] 0.48%

O=[N+]([O-])c1ccc(-c2ncc(-c3ccc(O)cc3O)[nH]2)cc1
inactive: [2] 74.1% | [3] 101% | [4] 125% | [5] 104% | [6] 116% | [7] 97.6% | [8] 105% | [9] 70.9% | [10] 115%
active: [1] -28.9%

COc1ccccc1Cn1cc2c(c1)-c1oncc1CC2
active: [6] -18.2% | [8] -29.3% | [9] 8.86% | [10] -2.96%
inactive: [1] 16% | [2] 32.5% | [3] 36.2% | [4] 35.2% | [5] 49.2% | [7] 16.2%

CC(=O)Nc1nc(C)c(C(=O)NN)s1
inactive: [1] 107% | [2] 120% | [3] 111% | [4] 100% | [5] 118% | [6] 102% | [7] 95% | [8] 104% | [9] 86% | [10] 98.6%

O=S(=O)(O)CCI
inactive: [1] 116% | [2] 115% | [3] 113% | [4] 108% | [5] 105% | [6] 111% | [7] 110% | [8] 114% | [9] 100% | [10] 105%

CC(Br)c1nc2ccccc2cc1C(N)=O (centres undefined)
inactive: [1] 74.9% | [2] 100% | [3] 112% | [4] 108% | [5] 109% | [6] 95.3% | [7] 108% | [8] 105% | [10] 109%
